Compounds with a hit are over-represented: about 2.4% of the library has one in this group of screens.
Prx2 Sm inh: Schistosoma Mansoni Peroxiredoxins (Prx2) | Schistosoma mansoni peroxiredoxin 2 (Prx2) | S. mansoni Prx2 activity coupled to TGR/GSH (TGR is thioredoxin glutathione reductase), NADPH fluorescence loss, qHTS | Potency, µM | 65,000 tested, 0.07% active
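Prx2 activity was followed as the loss of NADPH fluorescence (ex 365/em 450 nm), read every 30 sec for 8 min after H2O2 start. The enzyme mix (50 nM Prx2, 25 nM TGR, GSH, NADPH; pH 7.4 phosphate buffer) was incubated with compound for 15 min at room temperature first.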
AmpC inh no det: Promiscuous and Specific Inhibitors of AmpC Beta-Lactamase (assay without detergent); AmpC nitrocefin hydrolysis, absorbance 480 nm, no detergent; Potency, µM (top dose mostly 28.7 µM), for the others: at the highest dose activity change, negative = inhibition; 71,000 tested, 1.8% active; AID 585, 2007; note: % of control where 0% means no effect
Target sequence (P00811 whole entry, looked up): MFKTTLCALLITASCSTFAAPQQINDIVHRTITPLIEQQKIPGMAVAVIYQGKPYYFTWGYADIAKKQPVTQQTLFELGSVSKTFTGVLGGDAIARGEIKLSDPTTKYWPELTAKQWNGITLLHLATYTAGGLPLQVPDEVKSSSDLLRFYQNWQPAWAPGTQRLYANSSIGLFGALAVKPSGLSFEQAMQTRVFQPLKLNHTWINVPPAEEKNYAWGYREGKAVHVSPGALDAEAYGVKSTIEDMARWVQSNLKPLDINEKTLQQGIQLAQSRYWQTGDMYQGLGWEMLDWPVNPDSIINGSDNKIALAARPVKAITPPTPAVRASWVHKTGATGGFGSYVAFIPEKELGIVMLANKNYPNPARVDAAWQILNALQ
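AmpC in 20 mM phosphate buffer pH 7.0 was preincubated 15 min at room temperature with compounds. Nitrocefin (800 uM stock) was then added and hydrolysis followed at 480 nm every 20 s for 4 min.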
AmpC det inh: Promiscuous and Specific Inhibitors of AmpC Beta-Lactamase (assay with detergent); P00811; Potency, µM (titrated, usually from 28.7 µM), for inactives: at the highest dose activity change, negative = inhibition; 71,000 tested, 0.09% active; purified AmpC, nitrocefin hydrolysis with detergent; AID 584, 2007; active = well fitted curve in the direction sought with a large enough effect; inconclusive = small, poorly fitted or top-dose-only effect; note: % is set by controls: 0 for no effect and ±100 for the full control effect
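E. coli AmpC (5.3 nM) in 20 mM phosphate pH 7.0 with 0.01% Triton X-100, preincubated 15 min RT with compound; nitrocefin (2 uL of 800 uM stock) hydrolysis followed by 480 nm absorbance every 20 s over 4 min.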
LT uptake inh: qHTS Assay for Anthrax Lethal Toxin Internalization. Cells, anthrax lethal toxin internalization, FRET ratio (460/530). Potency, µM (highest dose often 40 µM), inactives show top-dose activity change, negative = inhibition, usual class: inhibitors. 70,000 tested, 0.67% active. AID 912, 2007; note: % is set by controls: 0 for no effect and ±100 for the full control effect; nearly all actives have a fitted effect of over 50% in size
An asterisk follows results filed as active; ? = inconclusive; . = no result given; ! = not active in a repeat; [ ] = remark or other dose. Unless noted, calls come from the whole dose curve. Potency is the fitted concentration of half-maximal effect.

SMILES	Prx2 Sm inh	AmpC inh no det	AmpC det inh	LT uptake inh
O=C(Nc1nc(-c2ccc3c(c2)OCO3)cs1)C1COc2ccccc2O1 (configuration not stated)	>57	10µM*	11.8%	?
CC(C)(C)OC(=O)N[C@@H](Cc1ccccc1)c1nnc(SCC(=O)O)o1	>57	-4.2%	11.6%	?
CNCCCC12CCC(c3ccccc31)c1ccccc12	>57	49.5%	-0.7%	5.01µM*!
CCN1CCN(C(=O)N[C@H](C(=O)N[C@@H]2C(=O)N3C(C(=O)O)=C(CSc4nnnn4C)CS[C@@H]23)c2ccc(O)cc2)C(=O)C1=O	>57	-11.0%[12.8 µM]	-3.6%[12.8 µM]	-4.4%[3.58 µM]
CCOC(=O)N1CCC(NC(=O)C2CCCN(S(=O)(=O)c3cccnc3)C2)CC1 (configuration not stated)	>57	3.98µM*[single pt active]	12.3%	-4.6%
Cc1cc(CN2CCN(CCC#N)CC2)c(O)c(C2(C)CCCCC2)c1	>57	14.1%	-8.2%	12.6µM*
COc1ncc2ncc(=O)n(CCc3ccccc3)c2n1	>57	14.6%	-0.8%	7.1%
CCc1nccn1S(=O)(=O)c1ccc(OC)c(OC)c1	>57	3.98µM*[single pt active]	16.8%	-5.6%
CCN1C(=O)[C@H]2[C@H]3[C@H](O)[C@H](O)C/C(=N/OC[C@@H](C)[C@H](OCc4ccccc4)C(C)C)[C@@H]3CC[C@@H]2C1=O	.	.	.	-6.8%[8 µM]
COc1ccc2cc3cc(C(=O)NCCc4ccc(OC)c(OC)c4)oc3nc2c1	>57	65.0%	-1.6%	12.6µM*
CCCC[C@@H]1C[C@H]1C(NC(=O)c1ccccc1)c1ccc(C(=O)OC)cc1 (some centres not stated)	>57	4.0%	-3.2%	?
COc1ccc(C2CC(c3cccc(C)c3)n3nc(N)nc3N2)cc1 (configuration not stated)	>57	3.98µM*[single pt active]	10.5%	-2.9%
Cc1nn(-c2ccccc2)c2nc(N)c(C#N)c(-c3ccc(F)cc3)c12	.	2.6%	-0.4%	5.01µM*
O=C1c2cc([N+](=O)[O-])ccc2-c2ccc3c4ccc5c6c(ccc(c7ccc1c2c73)c64)C(=O)c1cc([N+](=O)[O-])ccc1-5	>57	2.51µM*	-11.0%[5.75 µM]	-2.4%[8 µM]
COc1cccc(C2CC(c3ccc(F)cc3)Nc3nc(N)nn32)c1 (configuration not stated)	>57	2.51µM*[single pt active]	10.6%	-0.8%
CCOc1ccc(-n2c(Cc3cc(=O)[nH]c(=O)[nH]3)nnc2SCC(=O)NC2CCCC2)cc1	>57	?	14.1%	-12.0%
CC1=c2c(oc3cc(O)c(Nc4c(C)cc(O)cc4O)c(C)c23)=CC(=O)C1=Nc1c(C)cc(O)cc1O	>57	-25.2%[5.75 µM]	-1.5%[5.75 µM]	-5.5%[8 µM]
O=C(CCN1C(=O)C2C3C=CC(C3)C2C1=O)Nc1nccs1 (configuration not stated)	>57	-2.0%	-4.8%	-0.5%
CCn1cc(C(=O)O)c(=O)c2cc(F)c(N3CCN[C@@H](C)C3)c(F)c21	>57	-3.2%[12.8 µM]	0.3%[12.8 µM]	0.1%[3.58 µM]
CC1=C(C(=O)OC(C)C)C(c2ccccn2)n2ncnc2N1 (configuration not stated)	>57	3.98µM*[single pt active]	14.3%	13.8%
COc1cccc(-n2c(Cc3cc(=O)[nH]c(=O)[nH]3)nnc2SCC(=O)NC2CCCCC2)c1	>57	?	15.8%	0.9%
N#Cc1cccc(-c2cncnc2NCc2ccccc2)c1	>57	17.6%	9.6%	?
CCOC(=O)c1c(N)nn(C(C)=O)c1-c1ccccc1	>57	2.2%	-6.6%	-1.0%
CS(=O)(=O)N1CCC[C@@]2(CCN(Cc3ccc(C#N)cc3)C2)C1	>57	-5.2%	1.0%	?
O=C(CCl)c1ccccc1	.	-12.9%	3.5%	12.6µM*
SMILES	Prx2 Sm inh	AmpC inh no det	AmpC det inh	LT uptake inh
COc1ccc(NC(=O)c2ccc(-c3ccc(-c4noc(C)n4)cc3C)cc2)cc1N1CCN(C)CC1	>57	147.4%	-5.7%	?
CCOC(=O)C1CCCN(C(=O)c2ccc(CS(=O)(=O)Cc3ccccc3C)o2)C1 (configuration not stated)	>57	52.7%	-1.7%	?
C=CC1=C(C)C2=NC1=CC1=NC(=CC3=NC(=CC4=NC(=C2)C(C)=C4CCC(=O)O)C(CCC(=O)O)=C3C)C(C=C)=C1C.[Zn]	>57	78.0%	-12.4%	15.8µM*
CCOC(=O)c1cnc2c(cnn2CC)c1NN=C(C)C	>57	81.2%	-3.8%	29.3%
CCn1c2ccccc2c2nnc(SCN3C(=O)c4ccccc4C3=O)nc21	.	-1.6%	-2.6%	-16.2%
CN(C)CCNC(=O)c1cc2c(=O)n(C)c3ccccc3c2n1C	>57	?	13.5%	12.6µM*
N#CC1=C(N)Oc2cc(O)ccc2C1c1cccs1 (configuration not stated)	.	-24.1%	17.3%	-25.5%
CCN1CCN(CCC(=O)Nc2ccccc2OC)CC1	>57	-2.6%	-5.3%	-11.8%
Cc1cc(Cc2cc(C)cc(C(C)(C)C)c2O)c(O)c(Cc2cc(C)cc(C(C)(C)C)c2O)c1	>57	-24.6%[5.75 µM]	-2.2%[5.75 µM]	3.16µM*
Cc1cc(C)nc(NS(=O)(=O)c2ccc(NC(=O)Cn3c(=O)oc4ccccc43)cc2)n1	>57	3.98µM*[single pt active]	13.5%	-4.5%
N=c1nc(N)nc(N)n1-c1ccc(S(N)(=O)=O)cc1	>57	-10.1%[5.75 µM]	-3.6%[5.75 µM]	-8.5%[8 µM]
O=S(=O)(c1ccccc1)N1CCC2(CCCN(c3ccncc3)C2)CC1	>57	21.4%	-3.6%	1µM*
COc1cc(OC)c(C2CC(=O)N3CN(c4ccccc4)CSC3=C2C#N)cc1OC (configuration not stated)	>57	57.1%	0.8%	?
COc1cccc(Cn2c(=O)cnc3cnc(Oc4ccccc4)nc32)c1	>57	10.8%	0.9%	4.6%
CCC(C)NC(=O)CC1Oc2ccc(C)cc2NC1=O (configuration not stated)	>57	3.98µM*[single pt active]	12.6%	-3.3%
C1CCN(CC[C@@H]2CCCCN2)CC1	>57	9.3%[5.75 µM]	-3.9%[5.75 µM]	2.9%[8 µM]
COCCCNC(=O)c1cc2c(=O)n(C)c3ccccc3c2n1C	>57	3.98µM*[single pt active]	9.3%	12.5%
Cc1ccc2c(CC(=O)OCc3csc(C)n3)coc2c1	>57	37.2%	-3.8%	3.3%
O=C(NCc1ccc2c(c1)OCO2)c1ccc(CS(=O)(=O)c2ccc(Br)cc2)o1	>57	3.98µM*[single pt active]	15.9%	?
COc1ccc(OC)c(NC(=O)C2COc3ccccc3O2)c1 (configuration not stated)	.	8.2%	10.0%	12.6µM*
CC1CCCN(S(=O)(=O)c2ccc(NC(=O)Cn3nnc(-c4ccccc4F)n3)cc2)C1 (configuration not stated)	>57	15.8µM*	15.1%	-25.9%
CC(=O)OC[C@@H]1O[C@H](C/C=N\O[C@@H](C)CN2CCCCc3nc(C)c(C)cc32)C=C[C@@H]1OC(C)=O	.	.	.	-2.2%[8 µM]
CCOC(=O)c1c(-c2ccccc2)c(C(C)=O)c(=O)n(C)c1C	>57	3.98µM*[single pt active]	7.9%	2.8%
COC(=O)[C@@H]1CC[C@H](C)[C@@H](c2ccc(C)cc2)N1C(=O)c1ccc(/C=N\OC[C@@H](O)[C@H]2O[C@H]3OC(C)(C)O[C@H]3[C@@H]2O)cc1	.	.	.	-8.7%[8 µM]
CCn1c(SCc2ccc(OC)cc2)nnc1-c1ccncc1	>57	57.7%	-5.0%	12.6µM*
N#CC1=C(N)NC(SCC(=O)Nc2ccccc2)=C(C#N)C12CCCC2	>57	-20.5%	6.4%	10µM*
COc1ccc(-c2nc(NC(=O)c3cc(C(C)(C)C)nn3C)sc2C)cc1	>57	21.1%	7.0%	5.01µM*
Nc1nc2ccc(Oc3ccccc3)cc2s1	>57	-13.3%	-2.0%	-21.6%
COc1ccc(NC(=O)c2cc(-c3ccc(O)cc3)on2)cc1OC	>57	-3.6%	5.0%	-5.1%
